# ± gives the standard deviation of the averaged measurements. The full ranking holds about 33,000 sequences; the median of “E-score (rank enrichment, -0.5 to 0.5)” is about -0.0028, and the highest 2% start at about 0.23. The sample as a whole holds a higher share of the highest values than the screen did.
# Test system: 2Sb-muMax20 (muMax20 with two 1,3-bis(methyl)benzene Cys staples, A13C/A17C and Q88C/A92C, C-terminal Lys)
# Experiment: PBM 8-mer E-score (E-score (rank enrichment, -0.5 to 0.5)); higher = stronger preferential binding
# Description: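 Protein binding microarray (universal PBM chip covering all 10-mers in fixed probe flanks) with chemically synthesized human Max(13-93) bHLH-LZ analogs (not full-length Max) bearing noncanonical residues (hArg, Tha, Aib, Nle at 65) and aromatic Cys staples. Read-out per 8-mer (and its reverse complement): E-score (rank-based enrichment, -0.5 to 0.5) and Z-score of median probe intensity.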
row,Sequence,PBM 8-mer E-score
1,AACAATTA,0.2791 ± 0.0017
2,ACTGGGTG,0.00505 ± 0.024
3,GTCATTAA,0.269 ± 0.035
4,CTATAAGA,0.0167 ± 0.02
5,ATATTAGC,0.125 ± 0.041
6,ACGAAGAT,0.0215 ± 0.059
7,ATAACATG,0.192 ± 0.035
8,ATAACTAA,0.112 ± 0.031
9,AGCTGCCT,-0.1104 ± 0.00073
10,AGCTCAAG,-0.0222 ± 0.065
11,AGACAAAA,-0.00983 ± 0.042
12,GCCATCAC,-0.154 ± 0.0083
13,TCCGAGCA,-0.1624 ± 0.00048
14,CTAAAGCA,0.097 ± 0.0042
15,CTTTCTCC,0.00231 ± 0.006
16,GCTACCCC,-0.0378 ± 0.075
17,CAAATACC,0.0305 ± 0.029
18,AAGCCCAA,0.14 ± 0.085
19,GCTGCACA,-0.179 ± 0.029
20,CGCTATTA,-0.0606 ± 0.018
21,TATGGGGA,0.28 ± 0.014
22,ATAAACGA,0.233 ± 0.029
23,GGAGAGAA,-0.0248 ± 0.093
24,CCCAAGTA,0.209 ± 0.045
25,CCAACAGC,-0.068 ± 0.0017

row,Sequence,PBM 8-mer E-score
1,ATCAGCTA,0.00813 ± 0.027
2,AACGTTCC,0.142 ± 0.028
3,ACATACAT,0.273 ± 0.025
4,ATAACCTC,0.175 ± 0.016
5,AAAACTGC,-0.0787 ± 0.029
6,AATAAACA,0.195 ± 0.025
7,CCGACAGG,-0.121 ± 0.008
8,AGGGGTAG,0.309 ± 0.059
9,AGCATAAG,0.0893 ± 0.055
10,CTGTGGTC,-0.235 ± 0.017
11,TACATGTA,0.238 ± 0.06
12,CATCTTGA,-0.0488 ± 0.041
13,AGCTCTAG,-0.0829 ± 0.017
14,CATGCGTA,0.2542 ± 0.0016
15,TAACGTAA,-0.00578 ± 0.0029
16,TGCCCCAA,0.304 ± 0.012
17,ACAGGACA,-0.0877 ± 0.075
18,AACAGATA,-0.0213 ± 0.017
19,ACGGATCT,-0.242 ± 0.042
20,CCCAAATA,0.24 ± 0.02
21,ACTACCCC,0.214 ± 0.047
22,CCACGCGA,0.0259 ± 0.0059
23,ATCACGCG,0.239 ± 0.026
24,GGGGATAC,0.0267 ± 0.0099
25,GAAAGCTA,0.0215 ± 0.023

row,Sequence,PBM 8-mer E-score
1,AATGGGTA,0.039 ± 0.0031
2,CGCCCACC,0.312 ± 0.0061
3,ACGGTCTC,-0.174 ± 0.083
4,AAGTGGGT,0.1 ± 0.0081
5,GACTACTA,0.123 ± 0.086
6,AGGGGTTG,0.266 ± 0.068
7,AGCGATCC,-0.145 ± 0.057
8,GATTCATA,0.178 ± 0.02
9,AATTTGGT,0.0829 ± 0.018
10,GTGGGGGA,0.0894 ± 0.033
11,ATACACAT,0.244 ± 0.02
12,AGAAATTA,0.0685 ± 0.035
13,AACAAGTA,-0.0361 ± 0.0029
14,ATTGTTTC,0.248 ± 0.046
15,ATTTGTTG,0.232 ± 0.0078
16,CTGGTACA,0.0235 ± 0.024
17,CCATATGC,0.125 ± 0.064
18,GATACGTA,0.081 ± 0.0043
19,CTTGGGGA,0.269 ± 0.046
20,ACACGAGA,-0.125 ± 0.065
21,CGCTGTAA,-0.00707 ± 0.013
22,ATGGCCAG,0.113 ± 0.0052
23,TTACCCAA,0.26885 ± 6.4e-05
24,GAACTAGA,0.067 ± 0.017
25,CATTCTTC,0.0315 ± 0.021

row,Sequence,PBM 8-mer E-score
1,CAACACCG,-0.202 ± 0.036
2,TACCTTAA,-0.0174 ± 0.012
3,CATCCATG,-0.0304 ± 0.072
4,GCTACTAA,0.082 ± 0.075
5,CAACCTTG,-0.0156 ± 0.0055
6,AATCACAT,0.245 ± 0.025
7,GGGGCGTA,0.15 ± 0.08
8,GGCGGGGA,0.403 ± 0.025
9,ATATTATA,0.242 ± 0.052
10,CCCCCTCA,0.0422 ± 0.049
11,AACATACT,0.1 ± 0.032
12,AGGGCGGC,-0.161 ± 0.057
13,AGAAATGA,-0.0864 ± 0.0095
14,CCGTGCAA,-0.0691 ± 0.042
15,GATGTTTA,0.12 ± 0.03
16,ACAACAAG,0.259 ± 0.0048
17,CGAGGCCC,-0.00116 ± 0.04
18,ATCCCCTG,0.114 ± 0.01
19,AGCATTAC,-0.0652 ± 0.011
20,ATATATGG,0.279 ± 0.025
21,CCCCCTAA,-0.037 ± 0.031
22,GAAAATTA,0.2425 ± 0.002
23,CGAAGGCC,-0.212 ± 0.015
24,ATTTGAGA,0.152 ± 0.034
25,AATGGCGA,0.135 ± 0.067

row,Sequence,PBM 8-mer E-score
1,GCAATTCC,-0.0345 ± 0.025
2,ATTGATGG,0.254 ± 0.0094
3,AACCGTGC,-0.0303 ± 0.0035
4,GGGAGACA,0.115 ± 0.016
5,AACCGGCC,-0.167 ± 0.021
6,CGATTGCA,-0.00806 ± 0.061
7,AACTATAA,0.102 ± 0.024
8,CTGTTTTA,0.24 ± 0.013
9,AGTACGTG,0.0987 ± 0.039
10,AAAGCAAG,0.167 ± 0.024
11,CCCTACGC,0.0539 ± 0.023
12,AAGGCACT,0.0491 ± 0.026
13,AGAAATGC,0.177 ± 0.015
14,CCGTATAC,0.0522 ± 0.032
15,CCTCTGGC,-0.104 ± 0.017
16,ACTGGCGA,-0.0221 ± 0.033
17,GAAACAAA,0.301 ± 0.065
18,TATAGGGA,-0.0259 ± 0.048
19,CACATATA,0.21 ± 0.068
20,TATACCCA,0.0636 ± 0.015
21,ATTTGGGA,0.209 ± 0.0036
22,AGAGCCAT,-0.0498 ± 0.022
23,GAATATTA,0.238 ± 0.066
24,GTAGTGAA,0.206 ± 0.042
25,GATCAATC,-0.0898 ± 0.043

row,Sequence,PBM 8-mer E-score
1,GTATATTA,0.188 ± 0.012
2,AGGGGCTC,0.0348 ± 0.035
3,AAATAGAG,0.114 ± 0.056
4,CATGTGGG,0.193 ± 0.0078
5,ACCGAGAG,-0.0606 ± 0.0036
6,CCCGCCCA,0.4 ± 0.012
7,CCTGCATC,-0.118 ± 0.02
8,ACAGGTCT,-0.101 ± 0.015
9,GGCGGGAA,0.0557 ± 0.014
10,AACATCGA,0.0919 ± 0.039
11,ACATATGG,0.15 ± 0.036
12,ACGTGGGA,0.203 ± 0.044
13,GCTGCAAA,-0.0134 ± 0.061
14,ATTCCAAT,-0.0251 ± 0.027
15,ATTCGTCG,-0.057 ± 0.028
16,ACTAAAGT,0.0154 ± 0.055
17,ACCATAAC,0.1 ± 0.012
18,GATACAAA,0.0261 ± 0.058
19,CGTGGGTA,0.00707 ± 0.0098
20,TCGCGTCA,-0.0876 ± 0.026
21,GGTGGGCA,0.262 ± 0.0056
22,CACCCCTA,0.228 ± 0.018
23,ACACATGT,0.334 ± 0.0089
24,ACATTATA,0.222 ± 0.013
25,AAAGGTAG,0.176 ± 0.01

row,Sequence,PBM 8-mer E-score
1,ACCCCAGG,-0.107 ± 0.067
2,AGTCATTC,0.129 ± 0.077
3,AATTAATG,0.239 ± 0.033
4,CAATACCC,0.216 ± 0.021
5,ATGATCCG,-0.186 ± 0.035
6,AGTTTATA,0.235 ± 0.044
7,ATTAATAC,0.241 ± 0.012
8,CACACGTA,0.127 ± 0.0021
9,GTGTTTGA,0.1 ± 0.029
10,CTCGAGCC,0.0235 ± 0.047
11,AGTGGGCG,0.237 ± 0.019
12,ATTCTTTG,0.0288 ± 0.029
13,AATAACCG,0.0384 ± 0.018
14,CCTTTTGC,-0.0513 ± 0.057
15,ACAAGAAC,0.152 ± 0.045
16,GGAACATA,0.0124 ± 0.063
17,ATAGGGTA,0.123 ± 0.025
18,GAAAGACC,-0.0392 ± 0.039
19,AGGAAACA,0.0889 ± 0.046
20,AAAATCTA,0.00391 ± 0.078
21,AACTATTA,0.252 ± 0.069
22,ATTAATAG,0.186 ± 0.045
